Bioassay records from PubChem.
JMJD2A Tudor – blocks the human JMJD2A Tudor domain. O75164. AlphaScreen JMJD2A-Tudor / H3K4me3 peptide binding. Potency, µM (doses to about 114 µM), actives largely listed as inhibitors. 4.4% of 390,000 active; also: nearly all actives have a fitted effect of over 50% in size
G9a inh – inhibitors of human histone lysine methyltransferase G9a; Potency, µM (highest dose often 102 µM), usual class: inhibitors; Q96KQ7; 8.8% of 350,000 active; G9a H3K9 monomethylation, AlphaScreen, 2 h; also: nearly all actives have a fitted effect of over 75% in size
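G9a (20 nM) was preincubated 15 min with compound, then reacted 2 h at room temperature with 500 nM biotin-H3K9 peptide and 20 µM SAM. Monomethyl-H3K9 detected by AlphaScreen using anti-H3K9me1 antibody.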
HP1b binding inh – inhibitors of HP1-beta chromodomain binding to methylated histone tails. AID 540317. AlphaScreen HP1-beta / biotin-H3K9me3 peptide binding. 0.56% of 390,000 active. Potency, µM (doses to about 114 µM), most hits filed as inhibitors; also: nearly all actives have a fitted effect of over 70% in size
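Compound inhibition of the preformed complex between 50 nM HP1-beta and 50 nM biotinylated H3K9me3 peptide was read by AlphaScreen. Buffer was PBS pH 7.4 with 0.01% Tween-20. Incubations ran 30 min at room temperature, with 10 ug/mL donor/acceptor beads.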
BAZ2B block – blocks human BAZ2B; Q9UIF8; AlphaScreen BAZ2B-H3K14Ac peptide displacement; Potency, µM (top dose mostly 114 µM), most hits filed as inhibitors; 4.4% of 360,000 active; also: nearly all actives have a fitted effect of over 60% in size
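Multi-concentration screen (max 110 uM) measuring displacement of acetylated histone H3 peptide from BAZ2B by AlphaScreen, using 50 nM protein, 50 nM peptide and 10 ug/mL streptavidin donor plus Ni-chelate acceptor beads.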
GLS inh – blocks human kidney-isoform glutaminase activity | Potency, µM (titrated, usually from 45.5 µM), usual class: inhibitors | O94925 | GLS enzymatic activity, qHTS titration | 0.21% of 410,000 active
Target sequence (O94925 whole entry, looked up, canonical isoform): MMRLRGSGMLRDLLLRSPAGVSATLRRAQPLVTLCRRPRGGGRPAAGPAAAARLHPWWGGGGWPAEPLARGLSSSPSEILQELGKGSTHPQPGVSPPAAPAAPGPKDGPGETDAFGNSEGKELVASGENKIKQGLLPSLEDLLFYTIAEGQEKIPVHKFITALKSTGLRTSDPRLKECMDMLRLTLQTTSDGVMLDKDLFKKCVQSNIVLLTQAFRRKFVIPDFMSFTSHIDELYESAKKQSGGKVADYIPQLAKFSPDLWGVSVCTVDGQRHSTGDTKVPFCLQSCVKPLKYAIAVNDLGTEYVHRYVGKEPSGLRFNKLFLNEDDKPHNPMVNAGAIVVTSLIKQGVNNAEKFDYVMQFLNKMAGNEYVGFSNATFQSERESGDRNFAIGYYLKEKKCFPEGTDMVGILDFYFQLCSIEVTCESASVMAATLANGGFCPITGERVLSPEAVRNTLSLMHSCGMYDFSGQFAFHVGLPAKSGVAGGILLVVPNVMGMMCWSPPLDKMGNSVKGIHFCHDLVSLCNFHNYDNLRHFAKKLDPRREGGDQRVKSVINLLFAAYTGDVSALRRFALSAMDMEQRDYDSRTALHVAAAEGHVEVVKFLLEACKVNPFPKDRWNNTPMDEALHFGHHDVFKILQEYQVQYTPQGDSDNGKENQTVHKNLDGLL
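Coupled fluorescence readout: glutamate oxidase/HRP/Amplex Red detect glutamate formed by hKGA from L-glutamine (1 mM solution added). Buffer 45 mM KH2PO4 pH 8.2, 0.02% Tween-20; reads at t0 and 30 min RT.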
Hits are given with their value; . = inactive; ? = inconclusive; / = no result given; [ ] = remark or other dose. Rows were chosen to be rich in hits. Some 10% of all compounds tested hit in one or more screens of this group. Calls follow the shape of the dose curve; as a rule, active = well fitted curve in the direction sought with a large enough effect; inconclusive = small, poorly fitted or top-dose-only effect, or another doubt; inactive = no such curve, though single readings can be large; an effect the other way counts as inactive or inconclusive.

SMILES | JMJD2A Tudor | G9a inh | HP1b binding inh | BAZ2B block | GLS inh
NS(=O)(=O)c1cccc(NC(=O)COC(=O)Cc2ccc(S(=O)(=O)N3CCCCC3)s2)c1 | . | 45µM | . | ? | .
NNC(=O)CC1=NNC(=O)C1 | . | / | . | / | .
CCOc1ccc(NC(=O)c2cnn3c2NC(C)=C(C(=O)Nc2ccc(Cl)cc2)C3c2ccc(OC)c(OC)c2)cc1 (stereo not given) | . | . | . | . | .
COc1ccc(N2CC(NC(=O)CCc3ccccc3)CC2=O)cc1OC (stereo not given) | . | . | . | . | .
CCOc1ccccc1NC(=S)/C(=C(\[O-])c1ccc2c(c1)OCCO2)[n+]1ccc(CC)cc1 | . | 8.91µM | ? | ? | .
O=C1Nc2ccccc2N2CCCC12 (stereo not given) | / | 20µM | / | . | /
CC(C)c1ccc(N(C)C(=O)Cc2c(C(=O)O)n(C)c3ccccc23)cc1 | . | . | . | . | .
O=C(CC1C(=O)NCCN1Cc1ccccc1)NCCCOc1cccnc1 (stereo not given) | . | 50µM | . | . | .
Cc1cccc(C)c1OCCCN1CCCC1 | 2.5µM | 10µM | ? | 50µM | .
N#CC1=C(N)N2C(=C(C#N)C1c1cccc(Br)c1)Nc1ccccc12 (stereo not given) | . | 10µM | . | . | .
COc1ccc(NC(=O)C2CCCN(S(=O)(=O)c3cccc4cccnc34)C2)c(OC)c1 (stereo not given) | . | . | . | . | .
Clc1ccc(OCc2nc(-c3ccc(-n4cccc4)cc3)no2)cc1 | . | . | . | . | .
Cn1c(=O)[nH]c(=O)c2c1[nH]c(=S)n2Cc1ccc(Cl)cc1 | 3.2µM | 0.89µM | 14µM | 22µM | ?
CCOc1ccc(C(=O)N/N=C/c2ccccc2[N+](=O)[O-])cc1 | . | . | . | . | .
CCCc1c(C(=O)NNc2cccc(Cl)c2)cnn1-c1ccccc1 | ? | 35µM | . | . | .
C=C(C)C(=O)Nc1cccc(C2=NOC3(C2)C[C@@H](C(N)=O)N(C(=O)/C=C/CC)C3)c1 (stereo not given in full) | 10µM | ? | 10µM | 7.1µM | .
Cc1ccc(NC(=O)CSc2nnc(CNC(=O)c3ccco3)n2C)c(C)c1 | . | .[0.501 µM] | . | . | .
COc1ccc(-n2c(COc3ccc(C)cc3)nnc2SCc2ccc(C#N)cc2)cc1 | . | / | . | . | .
CCCCC(CCC(=O)O)(C(=O)OCC)c1csc(Nc2ccc(OCC)cc2)n1 (stereo not given) | . | 31.6µM | . | ? | .
O=C(O)c1ccccc1C(=O)Nc1ccc(S(=O)(=O)Nc2nccs2)cc1 | . | . | . | 50.1µM | .
CCCCn1c(N)c(N(CCOC)C(=O)c2cc3c(s2)CCC(C)C3)c(=O)[nH]c1=O (stereo not given) | . | 35.5µM | . | . | .
CC(C)[C@H](NC(N)=O)C(=O)Nc1cccc(S(=O)(=O)N2CCOCC2)c1 | . | 35.5µM | . | . | .
O=S(=O)(c1cccc(-c2csc(-c3cccnc3)n2)c1)N1CCCCC1 | . | .[2.33 µM] | . | . | .
Cc1nc2c(O)c3c(c(O)c2nc1C)C1C=CC3CC1 | . | / | . | / | ?
COc1ccc(-n2nc3ccc(N)cc3n2)cc1Cl | . | .[0.501 µM] | . | . | .
COn1c(-c2ccccc2)nc2ncccc21 | . | . | . | . | .
COc1ccc2[nH]c(C(=O)O)c(NC(=O)c3cc(OC)c(OC)c(OC)c3)c2c1 | . | ? | . | . | .
CC(=O)N1CCC2(CCCN(Cc3nccs3)C2)CC1 | / | .[12.7 µM] | / | / | /
O=C(OCC(=O)N1CCc2ccccc21)c1ccc(Br)o1 | . | / | . | / | .
CCc1nn2cc(C(=O)c3cc(Cl)ccc3O)cnc2c1-c1ccc(F)cc1 | 50.1µM | 44.7µM | ? | ? | .
